{
  "source": "paper PMC4336329",
  "about": "(PLoS ONE, 2015)",
  "note": "Among all 310,000 compounds or so, about 14,000 (4.5%) showed an effect of 50% or more. The effect is printed as a negative number. The full list was thinned out, with strong results kept by preference.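 Also: peak tail current of the secondary pulse compared with the same well before compound.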",
  "data": [
    {"molecular_target": "human ether-à-go-go-related gene (hERG) potassium channel (human, UniProt Q12809)", "sequence (Q12809 whole entry, looked up)": "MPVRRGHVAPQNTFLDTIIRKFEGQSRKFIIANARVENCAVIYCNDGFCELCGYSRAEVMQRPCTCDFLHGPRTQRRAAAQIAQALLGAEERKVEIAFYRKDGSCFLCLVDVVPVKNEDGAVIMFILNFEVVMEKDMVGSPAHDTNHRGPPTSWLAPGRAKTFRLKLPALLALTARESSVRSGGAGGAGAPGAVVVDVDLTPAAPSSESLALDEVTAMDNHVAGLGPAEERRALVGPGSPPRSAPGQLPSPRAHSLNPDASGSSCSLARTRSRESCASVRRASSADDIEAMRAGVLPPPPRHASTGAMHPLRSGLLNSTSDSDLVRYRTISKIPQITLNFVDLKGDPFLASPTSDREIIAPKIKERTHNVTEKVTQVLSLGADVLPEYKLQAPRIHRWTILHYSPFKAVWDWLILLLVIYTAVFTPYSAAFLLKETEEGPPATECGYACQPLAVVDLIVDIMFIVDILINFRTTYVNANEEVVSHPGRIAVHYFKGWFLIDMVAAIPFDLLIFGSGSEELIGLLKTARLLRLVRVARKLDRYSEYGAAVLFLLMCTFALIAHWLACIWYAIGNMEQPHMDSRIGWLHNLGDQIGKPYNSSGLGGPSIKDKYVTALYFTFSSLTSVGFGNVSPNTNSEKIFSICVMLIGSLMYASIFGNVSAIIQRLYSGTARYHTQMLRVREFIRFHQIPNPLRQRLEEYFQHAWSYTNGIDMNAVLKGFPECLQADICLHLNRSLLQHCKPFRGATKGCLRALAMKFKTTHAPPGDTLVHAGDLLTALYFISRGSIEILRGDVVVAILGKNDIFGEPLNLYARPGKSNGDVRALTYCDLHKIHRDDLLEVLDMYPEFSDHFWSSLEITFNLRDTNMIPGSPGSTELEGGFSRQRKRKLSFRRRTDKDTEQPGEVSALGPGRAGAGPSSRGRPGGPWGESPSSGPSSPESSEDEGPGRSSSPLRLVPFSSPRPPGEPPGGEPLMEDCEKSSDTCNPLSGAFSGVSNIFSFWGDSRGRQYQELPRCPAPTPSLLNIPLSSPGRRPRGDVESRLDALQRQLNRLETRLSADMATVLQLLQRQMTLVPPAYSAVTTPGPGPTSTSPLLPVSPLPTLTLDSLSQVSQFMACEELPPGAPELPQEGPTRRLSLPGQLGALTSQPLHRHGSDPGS", "assay": "primary screen, population patch clamp on CHO cells stably expressing hERG; higher = less effect of the substance", "units": {"hERG current change (%, negative = inhibition) at 10uM": "%"}, "values": [
      {"smiles": "COc1ccc(CNC(=O)c2noc(C(C)C)c2[N+](=O)[O-])cc1", "hERG current change (%, negative = inhibition) at 10uM": 3.4},
      {"smiles": "CCNc1nc(NCC)nc(N/N=C/c2ccc(Br)cc2)n1", "hERG current change (%, negative = inhibition) at 10uM": -74.6},
      {"smiles": "CC(=O)C(Cc1ccccc1)NC(=O)CN1CCN(Cc2ccccc2)CC1", "note": "(stereo not drawn)", "hERG current change (%, negative = inhibition) at 10uM": -5.57},
      {"smiles": "COc1cccc(/C=C/C(=O)Nc2ccccc2N2CCOCC2)c1", "hERG current change (%, negative = inhibition) at 10uM": -15.4},
      {"smiles": "FC(F)(F)c1cccc(CNC2CCN(Cc3ccccc3)CC2)c1", "hERG current change (%, negative = inhibition) at 10uM": -28.3},
      {"smiles": "NC(=O)C1(N2CCCCC2)CCN(CC(=O)Nc2cc(Cl)ccc2Cl)CC1", "hERG current change (%, negative = inhibition) at 10uM": -72},
      {"smiles": "O=C(CCC(=O)c1ccc(Cl)s1)Nc1ncccc1O", "hERG current change (%, negative = inhibition) at 10uM": -28.2},
      {"smiles": "CCOC(=O)C1CCN(C(=O)c2cccc(C(=O)N3CCC(C(=O)OCC)CC3)c2)CC1", "hERG current change (%, negative = inhibition) at 10uM": 4.75},
      {"smiles": "Cc1ccccc1NC(=O)Cn1nnc(S(=O)(=O)c2ccc(C(C)(C)C)cc2)c1N", "hERG current change (%, negative = inhibition) at 10uM": 4.35},
      {"smiles": "CCN1C(=O)CC(C(=O)Nc2ccc(F)cc2)SC1=Nc1ccc2c(c1)OCO2", "note": "(stereo not drawn)", "hERG current change (%, negative = inhibition) at 10uM": -13.5},
      {"smiles": "CCC(C(=O)c1ccc(O)cc1)c1ccccc1", "note": "(stereo not drawn)", "hERG current change (%, negative = inhibition) at 10uM": -5.56},
      {"smiles": "Cn1c(=O)n(-c2cccc(Cl)c2)c(=O)n1C", "hERG current change (%, negative = inhibition) at 10uM": 6.81},
      {"smiles": "CCN1CCN(c2nc(-c3ccccc3)nc3ccccc23)CC1", "hERG current change (%, negative = inhibition) at 10uM": -63},
      {"smiles": "CCc1ccc(OCC(=O)N2CCN(c3ccccc3F)CC2)cc1", "hERG current change (%, negative = inhibition) at 10uM": 20.2},
      {"smiles": "O=C(CN(C(=O)CNC(=O)c1ccco1)c1ccc(Cl)c(Cl)c1)NC1CCCCC1", "hERG current change (%, negative = inhibition) at 10uM": -27.2},
      {"smiles": "CCc1noc(C)c1C(=O)Nc1nc(-c2ccccc2)cs1", "hERG current change (%, negative = inhibition) at 10uM": -32.6},
      {"smiles": "Cc1cc(=O)oc2cc(OCc3cc4c(cc3Cl)OCO4)ccc12", "hERG current change (%, negative = inhibition) at 10uM": 8.74},
      {"smiles": "CN(C)C(=O)c1nc2ccc(Cl)cn2c1CN1CCCC(OCc2ccccc2)C1", "note": "(stereo not drawn)", "hERG current change (%, negative = inhibition) at 10uM": -36.2},
      {"smiles": "Cn1c(C(O)c2ccc3c(c2)OCO3)nc2ccccc21", "note": "(stereo not drawn)", "hERG current change (%, negative = inhibition) at 10uM": 5.63},
      {"smiles": "Cc1cc(C)cc(NC(=O)C2CCN(C(=O)[C@@H]3Cc4ccccc4CN3)CC2)c1", "hERG current change (%, negative = inhibition) at 10uM": -67.7},
      {"smiles": "COc1cccc(OC)c1OCC(O)CN1CCN(c2ccccc2)CC1.Cl", "note": "(stereo not drawn)", "hERG current change (%, negative = inhibition) at 10uM": -33.3},
      {"smiles": "Cc1ccc(C)c(NC(=O)COC(=O)CCCN=C2NS(=O)(=O)c3ccccc32)c1", "hERG current change (%, negative = inhibition) at 10uM": 4.55},
      {"smiles": "CN1CC(C(=O)c2ccc(F)cc2)C(c2c(F)cccc2Cl)C1", "note": "(stereo not drawn)", "hERG current change (%, negative = inhibition) at 10uM": -65.7},
      {"smiles": "CCCC(c1nnnn1CCc1ccccc1)N1CCN(C2CCCC2)CC1", "note": "(stereo not drawn)", "hERG current change (%, negative = inhibition) at 10uM": -48.9}
    ]}
  ]
}
